# Assay outcomes (PubChem)
# Sampled rows, rich in hits. Any-hit rate of the full collection: about 21%.
# D3 ag – D3 dopamine receptor (human) agonism; D3R DiscoveRx beta-arrestin cells, luminescence, 90 min; max activation, %; actives 0.58% (n = 410,000); AID 652048; in the data active = max activation above about 30%; also: 0% is about no effect
#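 Agonist mode: compounds and dopamine controls were applied to plated cells for 90 min at 37 degrees C after an overnight attachment at 1500 cells/well. Luminescent read-out followed 30 - 60 minutes at room temperature with DiscoveRx detection reagent.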
# D3 antag – antagonists of human D3 dopamine receptor | P35462 | max response, negative = inhibition, % | actives 2.5% (n = 360,000) | D3R cells, DiscoveRx beta-arrestin luminescence, antagonist mode; active compounds read low | AID 652054; in the data active = max response below about -50%; inconclusive = no clear call, values can overlap the other calls; also: % is scaled to controls: 0 for no effect and ±100 for the full control effect
#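 Cells expressing the human receptor were seeded at 1500 cells/well, incubated overnight at 37 degrees C in 5% CO2, then exposed to library compounds with dopamine controls for 90 minutes at 37 degrees C before luminescent detection.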
# IL-1B inflam inh – inflammasome signaling inhibition, IL-1 beta readout | THP-1 LPS/ATP IL-1B secretion, AlphaLISA, 16 h; active compounds read low | activity change, % at 57.5 µM | actives 4.7% (n = 360,000) | AID 743279; in the data active = activity change below about -50%; inconclusive = mostly about -30% to -49%; also: % is scaled to controls: 0 for no effect and ±100 for the full control effect
#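 Secreted IL-1B measured by AlphaLISA bead assay after 16 h compound exposure of THP-1 cells; compounds (final up to 57.5 uM) added 1 h before LPS (250 ng/mL) and ATP (1.25 mM) stimulation; lower signal means less secretion.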
# ClpP mod – qHTS Assay for Activators of ClpP; purified B. subtilis ClpP, FRET peptide cleavage, 20 min; Potency, µM (titrated, usually from 57.5 µM), inactives show top-dose activity change, negative = active; actives 1.9% (n = 340,000); AID 651965, 2013; active = well fitted falling curve with a large enough effect; inconclusive = small, poorly fitted or top-dose-only effect; inactive = no such curve, though single readings can be large or run the other way; also: potency is read from the fitted curve at half-maximal effect; the source files actives as falling curves though it sought activators and does not explain the sign; nearly all actives have a fitted effect of over 65% in size
#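 Purified B. subtilis ClpP, 10 microg/mL final in Tris/HCl pH8 with KCl, BSA, glycerol and Tween-20, cleaved an Abz/nitrotyrosine-quenched decapeptide. Fluorescence (ex 320, em 430) was read at 0 and 20 min at room temperature. Delta was normalized to 5.8 microM ADEP and DMSO/no-enzyme controls.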
# DT40 TDP1 CPT – DT40-hTDP1 cell growth loss with CPT. Potency, µM (highest dose often 46.2 µM), inactives show top-dose activity change, negative = growth inhibition, hits mostly inhibitors. chicken DT40 Tdp1-/-;hTDP1 cells + 20 nM CPT, ATP luminescence, 48 h. actives 12% (n = 420,000); also: potency is read from the fitted curve at half-maximal effect; % is scaled to controls: 0 for no effect and ±100 for the full control effect; nearly all actives have a fitted effect of over 55% in size
#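 Chicken DT40 Tdp1-/- cells stably complemented with human TDP1 were seeded at 400 cells/well in medium containing 20 nM camptothecin, exposed to pin-transferred compounds, and grown at 37 °C for at least 48 hr. Viability was read as ATP luminescence.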
# DT40 TDP1 no CPT – qHTS for Inhibitors of human tyrosyl-DNA phosphodiesterase 1 (TDP1): qHTS in cells in absence of CPT | DT40 Tdp1-/- hTDP1 cells, no CPT, ATP luminescence, 48 h | Potency, µM (top dose mostly 46.2 µM), for the others: at the top dose activity change, negative = growth inhibition, actives largely listed as inhibitors | actives 15% (n = 420,000) | AID 686978, 2013; also: potency is read from the fitted curve at half-maximal effect; % is scaled to controls: 0 for no effect and ±100 for the full control effect; nearly all actives have a fitted effect of over 55% in size
#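 Readout: luminescence from CellTiter-Glo after 30 min in the dark at RT. Cells: DT40 Tdp1-/- with stable hTDP1, 400/well. Exposure: compounds alone, ≥48 hr, 37 °C.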
# Numbers without * were called inactive; ? = inconclusive; . = no result shown. Unless noted, calls follow the shape of the dose curve; as a rule, active = well fitted inhibition curve with a large enough effect; inconclusive = small, poorly fitted or top-dose-only effect; inactive = flat fitted curve, though single readings scatter.
SMILES,D3 ag,D3 antag,IL-1B inflam inh,ClpP mod,DT40 TDP1 CPT,DT40 TDP1 no CPT
COc1cc(Cl)c(NS(=O)(=O)c2cc(-c3cc(C)no3)ccc2OC)c(OC)c1,-23,.,.,1%,?,?
CCCCn1nc(C(=O)Nc2cc(S(=O)(=O)N(C)C)ccc2C)c2ccccc2c1=O,-15,-20,0,-5%,-1%,-9%
Cc1cccc(NC(=O)c2cc3c(s2)-c2c(C)cccc2OC3)n1,0,8,20,5%,?,?
CCOc1cc(/C=N/NC(=S)Nc2ccccc2C(F)(F)F)ccc1OCC(=O)N1CCOCC1,6,25,-17,-4%,5.8µM*,8.2µM*
Cc1noc(C)c1-c1cc(NC2CC2)ncn1,.,.,.,.,12µM*,8.2µM*
N=C1C(c2nc(-c3ccc(Cl)cc3)cs2)=C(O)CN1CCCN1CCOCC1,11,-18,?,0%,26µM*,26µM*
COc1ccc(-c2cc(C(F)F)n3ncc(C(=O)N4CCc5ccccc5C4)c3n2)cc1,0,-15,?,.,?,?
CN(C)c1ccc(NC(=O)CN2CCc3ccccc3C2)cc1,-19,-15,-11,.,3%,-21%
Cn1ccc2c(N(Cc3ccccc3)Cc3ccccc3)cc3c(c21)C1CCC3C1 (configuration not stated),-10,-56*,12,-4%,18µM*,18µM*
CCC(=O)NNc1ncnc2c1cnn2-c1ccc(C)c(Cl)c1,-11,.,.,-27%,-21%,-33%
CCOc1ccc(-c2cc(C(=O)N3CCN(c4ccc(C)cc4)C(C)C3)c3ccccc3n2)cc1 (configuration not stated),5,.,.,?,21µM*,23µM*
OC1CCN(c2c3c(nc4cc(-c5cccc(F)c5)nn24)CCCC3)CC1,11,14,-100*,-22%,16µM*,21µM*
COC(=O)c1sc(-c2ccccc2)cc1NC(C)=O,4,6,2,-2%,14%,0%
CC(C)C[C@H](NC(=O)N1CCn2c1nc1ccccc12)C(=O)N1CCCCC1,-4,10,-5,1%,?,21µM*
COc1ccc2oc(=O)c(-c3cn4c(n3)sc3cc(F)ccc34)cc2c1,-1,.,.,-5%,-11%,5%
Cc1ccnc(NC(=O)c2ccc(NS(=O)(=O)/C=C/c3ccccc3)cc2)c1,1,14,-12,28µM*,-2%,-9%
CC1Cc2cc(S(=O)(=O)CCC(=O)Nc3ccc(OC(F)(F)F)cc3)ccc2N1C(=O)C1CC1 (configuration not stated),9,.,.,2%,7.3µM*,5.8µM*
COc1ccc(-c2c(C)nn3c(N4CCCCCC4)cc(C)nc23)cc1OC,11,38,-82*,-7%,23µM*,26µM*
COc1cc(OC)cc(-c2nnc(SCC(=O)N3CCCc4ccccc43)o2)c1,-13,5,-3,1%,?,21µM*
O=C(Nc1cccc(S(=O)(=O)N2CCCCCC2)c1)c1ccc(=O)[nH]c1,1,14,61,0%,?,18µM*
CC(O)(c1cccc(F)c1)c1nc(-c2ccc(Cl)cc2)cs1 (configuration not stated),-4,2,31,-2%,?,?
O=C(Nc1ccn(CCCNCc2ccccn2)c(=O)n1)OCc1ccccc1,-11,-11,21,-3%,10%,0%
Cc1noc(C)c1NC(=O)N(C)C[C@@H]1Oc2ccc(NC(=O)CCC(F)(F)F)cc2CC(=O)N([C@@H](C)CO)C[C@@H]1C,-6,29,27,0%,6%,-11%
COc1ccc(NC(=O)c2ccccc2OCc2c(C)noc2C)cc1OC,-2,5,-1,3%,-4%,8%
COc1ccccc1Cn1c(C2CC(=O)N(c3ccccc3OC)C2)nc2ccccc21 (configuration not stated),2,.,.,-6%,?,?
SMILES,D3 ag,D3 antag,IL-1B inflam inh,ClpP mod,DT40 TDP1 CPT,DT40 TDP1 no CPT
Cc1ccc(C(=O)C2CCN(CC(=O)NC3CCCC3)CC2)cc1,-19,-15,-1,.,7%,-28%
Cn1c2ccccc2c(=O)c2ccc(-c3ccc4c(c3)OCO4)cc21,-21,26,-8,4%,?,13µM*
C=CCn1c(C)cc(/C([O-])=C(/C(=S)Nc2ccc(OC(F)F)cc2)[n+]2ccc(N(C)C)cc2)c1C,3,13,-11,.,26µM*,18µM*
CCOc1cc(NC(=S)NCCOC)c(OCC)cc1NC(=O)c1ccco1,12,0,18,.,-29%,?
COc1cccc(NC(=O)c2ccc(CN3CCc4ccccc4C3)cc2)c1,-17,-102*,?,-5%,16µM*,?
CCOc1ccc(CCNC(=O)CSc2nc3ncc(Cl)cc3[nH]2)cc1OCC,-5,5,1,-4%,-26%,0%
O=C(Nc1ccc2c(c1)OCO2)c1ccc2nc[nH]c2c1,10,-10,-17,1%,-20%,-1%
COc1cccc(CN2CCNC(=O)C2CC(=O)N(C)C2CCOCC2)c1 (configuration not stated),-4,10,0,-6%,-1%,4%
O=C(NCCc1ccccc1)c1ccc2c(c1)N(Cc1ccc(Cl)cc1)C(=O)c1ccccc1S2(=O)=O,2,.,.,-13%,15µM*,23µM*
Cc1c(O)ccc(C(=O)CN2CCN(c3ccccc3)CC2)c1O,-4,-16,9,-3%,?,23µM*
CCCc1c(-c2cccc(Cl)c2)ncn1Cc1cccc(-c2ccccc2)c1,52*,-19,-6,-19%,21µM*,18µM*
CCOCCCNC(=O)c1ccc2c(c1)ncn2-c1ccc(C)cc1C,-5,5,-16,.,-26%,16µM*
O=C(CSc1nnc(-c2ccc(F)cc2)o1)N1CCCc2ccccc21,3,.,.,-4%,?,18µM*
